Measurements reported in PubChem BioAssay (NCATS).
A number with no mark means an inactive call. Results filed as inconclusive are left out. Entries that show only a call come without a potency. The source made the active and inactive calls. Unless noted, the call rests on the fitted dose curve; in most records, active means well fitted curve in the direction sought with a large enough effect; inconclusive means small, poorly fitted or top-dose-only effect, or another doubt; inactive means no such curve, though single readings can be large; an effect the other way counts as inactive or inconclusive.

Columns and labels:
[1] = Cell Viability - N2a (AID 540); details: N2a mouse neuroblastoma cell viability; at 92.2 µM (top of the series); further: nearly all actives have a fitted effect of over 45% in size
Summary of the method: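 Mouse neuroblastoma N2a cells, 1500/well, exposed to compounds 40 h at 37 °C in complete medium. Viability measured as cellular ATP by CellTiter-Glo luminescence; AC50 from Hill fits of concentration-response.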

[2] = Cellular Toxicity (caspase-3) H-4-II-E (AID 663); details: H-4-II-E rat hepatoma, scaled: DMSO 0%, 100 µM tamoxifen 100%; series mostly up to 92.2 µM;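 further: cells exposed to compound for 16 hr before readout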
Summary of the method: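 Luminescence from caspase-cleaved aminoluciferin substrate, read 20 min after reagent addition, reports caspase 3/7 activation in rat H-4-II-E cells after 16 hr compound exposure. Normalized to DMSO (basal) and 100 uM tamoxifen (100%); AC50 from Hill fits.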

[3] = Cell Viability - NIH 3T3 (AID 541); details: NIH 3T3 cell viability, qHTS; activity change, negative = cytotoxicity: at 92.2 µM (top of the series); further: nearly all actives have a fitted effect of over 25% in size; further: potency means the concentration at half of the fitted maximal effect
Summary of the method: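 Mouse NIH 3T3 fibroblasts, 1000 cells/well, rested 5 hr at 37 °C, then exposed to compound for 40 hr at 37 °C in complete medium. Viability read as intracellular ATP by CellTiter-Glo luminescence; AC50 from Hill-equation fits of concentration-response data.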

[4] = Cell Viability - HUV-EC-C (AID 542); details: HUV-EC-C endothelial cell viability, qHTS; series mostly up to 92.2 µM; further: nearly all actives have a fitted effect of over 35% in size
Summary of the method: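 HUV-EC-C human vascular endothelial cells, 1000/well, exposed to compound for 40 hr at 37 °C in complete medium. Intracellular ATP was read by CellTiter-Glo luminescence. AC50 came from Hill-equation fits of concentration-response data.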

[5] = Cell Viability - H-4-II-E (AID 543); details: H-4-II-E rat hepatoma viability; series mostly up to 92.2 µM; further: nearly all actives have a fitted effect of over 35% in size; further: potency means the concentration at half of the fitted maximal effect
Summary of the method: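 Rat hepatoma H-4-II-E cells, 1500 per well, treated 40 h at 37 °C in complete medium. Cellular ATP read by CellTiter-Glo luminescence; AC50 from Hill fits of concentration-response.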

[6] = Cell Viability - SH-SY5Y (AID 544); details: SH-SY5Y neuroblastoma cell viability; series mostly up to 92.2 µM; further: nearly all actives have a fitted effect of over 55% in size
Summary of the method: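 SH-SY5Y human neuroblastoma cells (1500/well) incubated 5 h, then compound-treated 40 h at 37 °C in complete medium. Viability read as intracellular ATP by CellTiter-Glo luminescence after 20 min; AC50 from Hill-equation fits of qHTS concentration-response.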

[7] = Cell Viability - Mesenchymal (AID 546); details: mesenchymal cells viability, qHTS; series mostly up to 91.7 µM;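 further: cells exposed to compound for 40 hours before reading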
Summary of the method: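 Normal human renal glomerulus-derived kidney mesenchymal cells, 1000 per well in complete medium, were treated with compounds for 40 hr at 37 °C. Viability was read as intracellular ATP by CellTiter-Glo luminescence; AC50 values came from Hill-equation fits of qHTS concentration-response data.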

[8] = Cellular Toxicity (caspase-3) NIH 3T3 (AID 666); details: NIH 3T3 caspase-3 activation, apoptosis/toxicity, 0% DMSO, 100% is 100 µM tamoxifen; series mostly up to 92.2 µM
Summary of the method: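 Mouse NIH 3T3 fibroblasts (1000/well) treated 16 h at 37 C; caspase-3/7 activity measured by Caspase-Glo 3/7 luminescence after 20 min. Normalized to DMSO and 100 uM tamoxifen; AC50 from Hill fits.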

[9] = target: Mitogen-activated protein kinase 10 (Mus musculus) (UniProt Q61831); experiment: JNK3 AlphaScreen Assay (AID 530; active means well fitted curve in either direction with a large enough effect, not every such curve was filed as active;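 further: kinase came from lysate of stimulated human HepG2 cells; signal reports phosphorylation of biotinylated GST-cJun 1-79 at Ser73 with 10 µM ATP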); details: JNK3 lysate, c-Jun phosphorylation; series mostly up to 57.1 µM
Summary of the method: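 Inhibitors reduce antibody binding to phosphorylated biotin-cJun, lowering AlphaScreen luminescence. Lysates from HepG2 cells pre-activated by IL-1beta plus TNF-alpha supplied JNK3; compounds were titrated.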

[10] = Cellular Toxicity (caspase-3) HepG2 (AID 654); details: HepG2 caspase-3 activation, luminescence, 0% = DMSO only, 100% = tamoxifen; series mostly up to 92.2 µM;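 further: cells exposed to compound for 16 hours before reading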
Summary of the method: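 HepG2 cells (1500/well) were treated 16 h at 37 °C in complete medium, then caspase 3/7 activity was read by Caspase-Glo luminescence. Data were normalized to DMSO and 100 uM tamoxifen; AC50 came from Hill-equation fits of qHTS concentration-response.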

[11] = Cellular Toxicity (caspase-3) Jurkat (AID 655); details: Jurkat caspase-3 activation, luminescence; series mostly up to 92.2 µM;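 further: cells exposed to compound for 16 h at 37 °C before reading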
Summary of the method: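 qHTS in human Jurkat T-cell leukemia line: 16 hr compound treatment at 37 °C, caspase-3/7 activity measured by Caspase-Glo luminescence. AC50 derived from Hill equation.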

[12] = Cellular Toxicity (caspase-3) BJ (AID 658); details: BJ fibroblasts, luminescence; Potency: caspase-3 activation; series mostly up to 91.7 µM
Summary of the method: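 Luminescent aminoluciferin-substrate cleavage reports caspase 3/7 activity in normal human BJ fibroblasts after 16 hr compound exposure at 37 °C. Normalized to DMSO (basal) and 10 uM staurosporine (100%); AC50 from Hill fit of concentration-response.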

[13] = Cellular Toxicity (caspase-3) MRC-5 (AID 659); details: MRC-5 cells, luminescence, normalized: DMSO 0%, 10 µM staurosporine 100%; series mostly up to 91.7 µM
Summary of the method: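 Luminescence from caspase-cleaved aminoluciferin substrate (Caspase-Glo 3/7, 1 hr RT) reports caspase 3/7 activity in MRC-5 lung fibroblasts after 16 hr compound exposure. Normalized to DMSO basal and 10 uM staurosporine as 100%; AC50 from Hill fits.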

[14] = Cellular Toxicity (caspase-3) Mesangial (AID 660); details: mesangial cells, normalized: DMSO 0%, 100 µM tamoxifen 100%; series mostly up to 91.7 µM;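 further: cells exposed to compound for 16 h before the caspase read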
Summary of the method: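 Human renal glomerular mesangial cells, 1000/well, 5 h at 37 C before 16 h compound treatment. Caspase-Glo 3/7 luminescence after 20 min; normalized to DMSO and 100 uM tamoxifen, AC50 from Hill fit.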

[15] = Cellular Toxicity (caspase-3) SK-N-SH (AID 661); details: SK-N-SH caspase-3 activation, qHTS; caspase-3 activation: at 91.7 µM (top of the series), DMSO as zero, staurosporine as full
Summary of the method: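 Human SK-N-SH neuroblastoma cells, 1500/well, were exposed to compounds for 16 hours at 37 °C. Caspase-Glo 3/7 luminescence was normalized to DMSO (basal) and 10 uM staurosporine (100%), and AC50 came from a Hill fit.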

[16] = Cellular Toxicity (caspase-3) Hek293 (AID 664); details: HEK293 caspase-3 activation, DMSO = 0%, 100 µM tamoxifen = 100%; at 92.2 µM (top of the series);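 further: cells exposed to compound for 16 h at 37 °C before readout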
Summary of the method: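 HEK293 cells in complete medium treated 16 h at 37 °C, then Caspase-Glo 3/7 luminescence read after 20 min at room temperature. Normalized to DMSO and 100 uM tamoxifen; AC50 from Hill fit of concentration-response.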

[17] = Cellular Toxicity (caspase-3) N2a (AID 665); details: N2a cells, luminescence, normalized: DMSO 0%, 10 µM staurosporine 100%; series mostly up to 92.2 µM;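 further: compound exposure lasted 16 h at 37 °C before readout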
Summary of the method: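 Mouse N2a neuroblastoma cells, 1500 per well, treated 16 h at 37 °C in complete medium; caspase-3/7 activity by Caspase-Glo luminescence after 1 h. Normalized to DMSO and 10 uM staurosporine; AC50 from Hill fits.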

Row | SMILES | activity change, negative = cytotoxicity [1] [%] | outcome [2] | activity change, negative = cytotoxicity [3] | Potency [4] | Potency [5] | Potency [6] | outcome [7] | outcome [8] | Potency [3] | outcome [9] | outcome [10] | Potency [11] | Potency [12] | outcome [13] | outcome [14] | Potency [15] | caspase-3 activation [16] [%] | outcome [17]
1 | Nc1ccc(N=Nc2ccccc2)c(N)n1 | -30.4 | inactive |  |  |  |  |  |  |  |  |  |  |  |  |  |  |  | 
2 | OB(O)O | -10.8 | inactive | -22.1% | inactive | inactive | inactive | inactive | inactive |  |  |  |  |  |  |  |  |  | 
3 | Oc1ccc(/C=C/c2cc(O)cc(O)c2)cc1 |  |  |  | inactive | 31.6 µM (active) | inactive | inactive | inactive | 31.6 µM (active) |  |  |  |  |  |  |  |  | 
4 | CC/C=C\C/C=C\C/C=C\CCCCCCCC(=O)O | -20.9 | inactive | -137% (active) | inactive | inactive |  | inactive | inactive |  | inactive | inactive | inactive | inactive | inactive | inactive | inactive | 0.606 | inactive
5 | C[C@H](CCC(=O)O)[C@H]1CC[C@H]2[C@@H]3CC[C@@H]4C[C@H](O)CC[C@]4(C)[C@H]3C[C@H](O)[C@]12C | -18.5 | inactive | -91.1% (active) | inactive | inactive | inactive | inactive | inactive |  | inactive | inactive | inactive | inactive | inactive | inactive | inactive | -1.48 | inactive
6 | CCOC(C)OCC | -0.722 | inactive | -3.45% | inactive | inactive | inactive | inactive | inactive |  | inactive | inactive | inactive | inactive | inactive | inactive | inactive | 0.677 | inactive
7 | [O-][N+](=Nc1ccccc1)c1ccccc1 | 4.21 | inactive | -5.77% | inactive | inactive | inactive | inactive | inactive |  | inactive | inactive | inactive | inactive | inactive | inactive | inactive | 0.871 | inactive
8 | Cc1ccc(S(=O)(=O)O)cc1C | -7.07 | inactive |  | inactive | inactive | inactive | inactive | inactive |  | inactive | inactive | inactive | inactive | inactive | inactive | inactive | 0.165 | inactive
9 | C[C@H](CCC(=O)O)[C@H]1CC[C@H]2[C@@H]3[C@H](O)C[C@@H]4C[C@H](O)CC[C@]4(C)[C@H]3C[C@H](O)[C@]12C | -9.32 | inactive | -13.2% | inactive | inactive | inactive | inactive | inactive |  | inactive | inactive | inactive | inactive | inactive | inactive | inactive | -0.41 | inactive
10 | Oc1cccc(O)c1O | -18.3 | inactive |  | inactive | inactive |  |  | inactive |  | inactive | inactive | inactive | inactive | inactive | inactive | inactive | 1.35 | inactive
11 | OC[C@H]1O[C@@H]2O[C@H]3[C@H](O)[C@@H](O)[C@@H](O[C@H]4[C@H](O)[C@@H](O)[C@@H](O[C@H]5[C@H](O)[C@@H](O)[C@@H](O[C@H]6[C@H](O)[C@@H](O)[C@@H](O[C@H]7[C@H](O)[C@@H](O)[C@@H](O[C@H]1[C@H](O)[C@H]2O)O[C@@H]7CO)O[C@@H]6CO)O[C@@H]5CO)O[C@@H]4CO)O[C@@H]3CO | -3.62 | inactive | -6.68% | inactive | inactive | inactive | inactive | inactive |  | inactive | inactive | inactive | inactive | inactive | inactive | inactive | 0.542 | inactive
12 | CC[C@H]1OC(=O)[C@H](C)[C@@H](O[C@H]2C[C@@](C)(OC)[C@@H](O)[C@H](C)O2)[C@H](C)[C@@H](O[C@@H]2O[C@H](C)C[C@H](N(C)C)[C@H]2O)[C@](C)(O)C[C@@H](C)CN(C)[C@H](C)[C@@H](O)[C@]1(C)O | -23.6 | inactive | -19.1% |  | inactive |  | inactive | inactive |  | inactive | inactive | inactive | inactive | inactive | inactive |  | 0.727 | inactive
13 | C/C=C/C=C/C(=O)O | -0.963 | inactive | 8.21% | inactive | inactive | inactive | inactive | inactive |  | inactive | inactive | inactive | inactive | inactive | inactive | inactive | -0.294 | inactive
14 | c1ccc2ccccc2c1 | 6.48 | inactive | 0.772% | inactive | inactive | inactive | inactive | inactive |  | inactive | inactive | inactive | inactive | inactive | inactive | inactive | -0.432 | inactive
15 | Nc1nccs1 | 4.71 | inactive | -0.295% | inactive | inactive | inactive | inactive | inactive |  | inactive | inactive | inactive | inactive | inactive | inactive | inactive | 0.166 | inactive
